Experimental data reported in the supplement of paper PMC4466140.

Each binder was assayed against AgAbp1 (assay: SPOT peptide array binding signal intensity (averaged, normalized) (arbitrary units (background-subtracted, floor 0; scale differs between SH3 domains)); higher = stronger binding of the SH3 domain to the peptide).
Outline: (§1)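 GST-fused SH3 domains, from four yeast species, were produced in E. coli BL21(DE3) and captured on glutathione Sepharose. Membranes of cellulose carrying synthetic 15-mer peptides, in which cysteines had been replaced by serines, were exposed to each domain at 10 μg/ml overnight at 4°C in TBS-based blocking buffer. After anti-GST antibody, an HRP anti-mouse secondary and luminol, spots were imaged and quantified using Genespotter. Binding signal is normalized and background-subtracted spot intensity, averaged over replicates, in arbitrary units that differ between domains.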
DDEDVPPQLPTRTKS was tested, and the “SPOT peptide array binding signal intensity” value was at most 0.

These binders were tested against AgBbc1 in the same assay as above.
Outline: as §1
In the case of DDEDVPPQLPTRTKS, the “SPOT peptide array binding signal intensity” value is reported as 14.5.

These binders were tested against AgBem1-D1 in the same assay as above.
Outline: as §1
For DDEDVPPQLPTRTKS, the “SPOT peptide array binding signal intensity” value was 1.

The binders below were run against AgBzz1-D1 in the same assay as above.
Outline: as §1
With DDEDVPPQLPTRTKS the “SPOT peptide array binding signal intensity” value was 28.

These binders were tested against AgBzz1-D2 in the same assay as above.
Outline: as §1
For DDEDVPPQLPTRTKS, the “SPOT peptide array binding signal intensity” value was 11.5.

Each binder was assayed against AgCyk3 in the same assay as above.
Outline: as §1
In the case of DDEDVPPQLPTRTKS, the “SPOT peptide array binding signal intensity” value is reported as at most 0.

What follows are binders tested against AgFus1 in the same assay as above.
Outline: as §1
In the case of DDEDVPPQLPTRTKS, the “SPOT peptide array binding signal intensity” value is reported as 6.5.

Each binder was assayed against AgHof1 in the same assay as above.
Outline: as §1
DDEDVPPQLPTRTKS was tested, and the “SPOT peptide array binding signal intensity” value was 28.

These binders were tested against AgHse1 in the same assay as above.
Outline: as §1
DDEDVPPQLPTRTKS was tested, and the “SPOT peptide array binding signal intensity” value was 17.

The binders below were run against AgLsb1 in the same assay as above.
Outline: as §1
For DDEDVPPQLPTRTKS, the “SPOT peptide array binding signal intensity” value was 14.

These binders were tested against AgLsb4 in the same assay as above.
Outline: as §1
In the case of DDEDVPPQLPTRTKS, the “SPOT peptide array binding signal intensity” value is reported as 6150.

What follows are binders tested against AgMyo5 in the same assay as above.
Outline: as §1
DDEDVPPQLPTRTKS was tested, and the “SPOT peptide array binding signal intensity” value was 1.75.

These binders were tested against AgNbp2 in the same assay as above.
Outline: as §1
For DDEDVPPQLPTRTKS, the “SPOT peptide array binding signal intensity” value was at most 0.

The binders below were run against AgRvs167 in the same assay as above.
Outline: as §1
With DDEDVPPQLPTRTKS the “SPOT peptide array binding signal intensity” value was 53.2.

The binders below were run against AgSho1 in the same assay as above.
Outline: as §1
In the case of DDEDVPPQLPTRTKS, the “SPOT peptide array binding signal intensity” value is reported as 10.

The binders below were run against AgSla1-D1-D2 in the same assay as above.
Outline: as §1
DDEDVPPQLPTRTKS was tested, and the “SPOT peptide array binding signal intensity” value was at most 0.

Each binder was assayed against AgSla1-D3 in the same assay as above.
Outline: as §1
With DDEDVPPQLPTRTKS the “SPOT peptide array binding signal intensity” value was at most 0.

Each binder was assayed against CaAbp1-D1 in the same assay as above.
Outline: as §1
In the case of DDEDVPPQLPTRTKS, the “SPOT peptide array binding signal intensity” value is reported as at most 0.

These binders were tested against CaAbp1-D2 in the same assay as above.
Outline: as §1
In the case of DDEDVPPQLPTRTKS, the “SPOT peptide array binding signal intensity” value is reported as at most 0.

These binders were tested against CaBbc1 in the same assay as above.
Outline: as §1
For DDEDVPPQLPTRTKS, the “SPOT peptide array binding signal intensity” value was 45.

These binders were tested against CaBem1-D1 in the same assay as above.
Outline: as §1
In the case of DDEDVPPQLPTRTKS, the “SPOT peptide array binding signal intensity” value is reported as 9.5.

What follows are binders tested against CaBzz1-D1 in the same assay as above.
Outline: as §1
With DDEDVPPQLPTRTKS the “SPOT peptide array binding signal intensity” value was at most 0.

The binders below were run against CaBzz1-D2 in the same assay as above.
Outline: as §1
DDEDVPPQLPTRTKS was tested, and the “SPOT peptide array binding signal intensity” value was at most 0.

These binders were tested against CaCyk3 in the same assay as above.
Outline: as §1
With DDEDVPPQLPTRTKS the “SPOT peptide array binding signal intensity” value was 3.

These binders were tested against CaFus1 in the same assay as above.
Outline: as §1
With DDEDVPPQLPTRTKS the “SPOT peptide array binding signal intensity” value was 78.

Each binder was assayed against CaHof1 in the same assay as above.
Outline: as §1
With DDEDVPPQLPTRTKS the “SPOT peptide array binding signal intensity” value was 7.5.

These binders were tested against CaHse1 in the same assay as above.
Outline: as §1
In the case of DDEDVPPQLPTRTKS, the “SPOT peptide array binding signal intensity” value is reported as 27.

What follows are binders tested against CaLsb1 in the same assay as above.
Outline: as §1
For DDEDVPPQLPTRTKS, the “SPOT peptide array binding signal intensity” value was 6.5.

What follows are binders tested against CaLsb4 in the same assay as above.
Outline: as §1
For DDEDVPPQLPTRTKS, the “SPOT peptide array binding signal intensity” value was 6780.

What follows are binders tested against CaMyo5 in the same assay as above.
Outline: as §1
DDEDVPPQLPTRTKS was tested, and the “SPOT peptide array binding signal intensity” value was 2.
